# This is part of a sample that, as a whole, favours compounds with a hit. Of some 83,000 tested, about 20% had one in any assay.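 Percent growth is the endpoint: 0 to 100 indicates growth inhibition (40 means 60% inhibition), 0 means no net growth, and negative values indicate cell death.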 Values without a mark were called inactive. Active and inactive are the calls of the source. Rule for the calls: active = growth percent below 10; inactive = the rest.
# System: SF-295 CNS
# Experiment: NCI-60 one-dose screen, 48 h (100 = growth as untreated, 0 = no growth, -100 = all killed)
# Settings: 10 µM unless noted
row,SMILES,growth
1,O=c1nc(-c2ccccc2)c2cc(-c3ccc(N4CCCC4)nc3)ccc2[nH]1,39.4%
2,O=[N+]([O-])c1cccc(CN(Cc2cccc([N+](=O)[O-])c2O)c2ccccc2)c1O,66.6%
3,Oc1ccccc1-c1nc2c3ccccc3c3ccccc3c2o1,115%
4,CN(C)CCCn1c2c(c3cc(-c4ccco4)ccc3c1=O)C(=O)c1ccccc1-2,82.6%
5,COc1ccc(C2CC(c3ccc(OC)cc3O)=NN2c2ccc(S(N)(=O)=O)cc2)cc1 (stereo not drawn),-7.99% (active)
6,Cc1c(Cl)cccc1NC(=O)c1sc2nc3c(cc2c1N)CCCCCC3,24.6%
7,[2H]c1cc2c(c([2H])c1F)/C(=C/c1[nH]c(C)c(C(=O)NCCN(CC)CC)c1C)C(=O)N2,85.1%
8,CC(=O)Oc1c2c(nc3c1c1ccccc1n3Cc1ccccc1)-c1ccccc1C2,96%
9,C=C(C)[C@@H]1CC[C@]2(C(=O)n3ccnc3)CC[C@]3(C)[C@H](CC[C@@H]4[C@@]5(C)CCCNC(C)(C)[C@@H]5CC[C@]43C)[C@@H]12,-54.7% (active)
10,CC(C)C[C@H](C(=O)O)N(C)C(=O)[C@@H]1CCCN1C(=O)[C@H](C)OC(=O)[C@H](CCC(N)=O)NC(=O)[C@@H]1CCC(=O)N1,93.7%
11,COC(=O)CCc1cc(O)c2c(c1)[C@@H](C(=O)OC)[C@H](c1ccc(O)c(O)c1)O2,84.7%
12,CCCCN(CCCC)CC(CN(CC)CC)OC(=O)Nc1ccccc1 (stereo not drawn),77.5%
13,COC(=O)CCc1n(Cc2ccc3ccccc3c2)c2ccccc2[n+]1Cc1ccc2ccccc2c1,13.1%
14,COc1ccc(Nc2nc(SCC(C)C)nc(-c3ccc(F)cc3)c2C#N)cc1,40.6%
15,CCCS(=O)(=O)Nc1ccc(F)c(C(=O)c2c[nH]c3ncc(-c4ccc(OCCCC5CCCCN5)nc4)cc23)c1F (stereo not drawn),75.7%
16,CC(=O)c1ccc(NC(=O)CSc2nnc(-c3cc(-c4ccc(C)cc4)nc4ccccc34)o2)cc1,69.5%
17,Oc1ccc(CNNc2ccnc3c(O)cccc23)c2cccnc12,17.7%
18,COc1ccc(-c2cs/c(=N\N=C\c3ccc(O)cc3O)n2/N=C/c2ccc(O)cc2O)cc1,-24.4% (active)
19,c1ccc(-c2n(Cc3ccc4ccccc4n3)cc[n+]2Cc2ccc3ccccc3n2)cc1,67.8%

row,SMILES,growth
1,O=C1C(Cl)=C(NCCCN(CCCNC2=C(Cl)C(=O)c3ccccc3C2=O)C2=C(Cl)C(=O)c3ccccc3C2=O)C(=O)c2ccccc21,91.4%
2,CCc1ccc(OCc2ccccc2C(=O)Nc2ccc3nc(C)cc(N)c3c2)cc1,-92% (active)
3,CC1CCN(CCCCCOc2ccc3oc4cc(Cl)ccc4c(=O)c3c2)CC1,78.2%
4,Nc1ccccc1NS(=O)(=O)c1ccc(Cl)cc1,101%
5,COc1cc(C2=NNC(c3ccc(N(C)C)cc3)C2)cc(OC)c1OC (stereo not drawn),30.3%
6,COc1cc(NC(=O)Nc2cnc(Nc3ccc(N4CCOCC4)cc3)nc2Oc2ccc(C(F)(F)F)cc2)cc(OC)c1,111%
7,C=C(C)[C@@H]1CC[C@]2(C(=O)O)CC[C@]3(C)[C@H](CC[C@@H]4[C@@]5(C)C[C@@H](CC#Cc6ccc(Cl)cc6)C(=O)C(C)(C)[C@@H]5CC[C@]43C)[C@@H]12,41.3%
8,Cc1cc(Nc2nc(SCc3ccc(C(=O)Nc4ccc(F)cc4N)cc3)nn3cccc23)n[nH]1,18%
9,O=C(/C(=C/c1ccc([N+](=O)[O-])cc1)SCc1ccc(F)cc1)c1ccc(Cl)cc1,81.6%
10,C#C[C@@]1(O)[C@@H](CO)O[C@@H](n2cc(Br)c3c(N)ncnc32)[C@@H]1O,2.42% (active)
11,CC(=O)[C@@H]1CC[C@]2(C(=O)O)CC[C@]3(C)[C@H](CC[C@@H]4[C@@]5(C)Cc6c([nH]c7ccccc67)C(C)(C)[C@@H]5CC[C@]43C)[C@@H]12,36%
12,CC[C@]12C=CCN3CC[C@@]4(c5cc(NC(=O)CCC(=O)O[C@H]6CC[C@H]7[C@@H]8CC[C@H]9CC(=O)CC[C@]9(C)[C@H]8CC[C@]67C)c(OC)cc5N(C)[C@H]4[C@@](O)(C(=O)OC)[C@@H]1OC(C)=O)[C@@H]32,68.4%
13,CCCCCOC(=O)c1ccccc1O,98%
14,O=C1CCC23OC(c4ccccc4N12)C(O)C(O)C3O (stereo not drawn),110%
15,N#Cc1c(NC(=O)c2cccs2)[n+]([O-])c2cc(C(F)(F)F)ccc2[n+]1[O-],97.9%
16,Cc1[nH]c2ncnc(Oc3ccc(NC(=O)Nc4ccc(Cl)c(C(F)(F)F)c4)cc3)c2c1C,62.4%
17,c1cc(CNC23CC4CC(CC(C4)C2)C3)cc(C[N+](Cc2cccc(CNC34CC5CC(CC(C5)C3)C4)c2)(Cc2cccc(CNC34CC5CC(CC(C5)C3)C4)c2)Cc2cccc(CNC34CC5CC(CC(C5)C3)C4)c2)c1 (stereo not drawn),54.4% [42 µM]
18,C[C@H]1[C@H](C)CC[C@]2(C(=O)OCCCC[P+](c3ccccc3)(c3ccccc3)c3ccccc3)CC[C@]3(C)C(=CC[C@@H]4[C@@]5(C)CC[C@H](OC(=O)C(Cl)Cl)C(C)(C)[C@@H]5CC[C@]43C)[C@H]12,-77.9% (active)
19,O=C(Nc1nc(-c2ccccc2)cs1)c1cc(-c2ccc(Br)cc2)nc2ccccc12,49.9%
